In article PMC7819943, “Rice protein-binding microarrays: a tool to detect cis-acting elements near promoter regions in rice” one finds binding signal data, which are given here for 42 sequences.

Whole data set: some 39,000 sequences, median “fluorescence intensity (a.u.)” near 4,300, cut for the highest 2% near 39,000. Shown is part of a subset that was picked to be rich in the highest values.

The assay concerns the target T1, OsSMF1 (Oryza sativa, UniProt Q6ZLB0 1-436).
T1 sequence: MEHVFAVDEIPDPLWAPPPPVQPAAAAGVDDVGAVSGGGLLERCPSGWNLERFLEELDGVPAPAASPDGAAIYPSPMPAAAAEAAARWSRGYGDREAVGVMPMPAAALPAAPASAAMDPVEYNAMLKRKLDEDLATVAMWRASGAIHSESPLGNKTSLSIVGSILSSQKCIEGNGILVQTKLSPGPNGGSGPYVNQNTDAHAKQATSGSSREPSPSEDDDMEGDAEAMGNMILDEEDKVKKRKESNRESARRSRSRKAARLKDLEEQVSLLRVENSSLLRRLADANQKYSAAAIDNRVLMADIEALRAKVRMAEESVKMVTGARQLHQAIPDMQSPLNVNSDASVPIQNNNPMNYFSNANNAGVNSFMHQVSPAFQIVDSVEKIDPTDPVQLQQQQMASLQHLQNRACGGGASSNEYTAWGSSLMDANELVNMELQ
Put plainly: protein-binding microarray (RPBM); PBS, 2% BSA, 51.3 ng/ul salmon testes DNA, 50 uM zinc acetate, 200 nM TF, 25 C, 1 h; high values mean tight binding. The conditions noted are these: protein: recombinant; tags: N-terminal polyhistidine and DsRed monomer fusion (pET32a); chain copies: 2; label: CyDye5-dUTP incorporated in the synthesized complementary strand; 3' TTTTT single-stranded linker to array surface; dsDNA, one strand shown. In a few lines: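 Transcription factors were made in E. coli BL21-CodonPlus as N-terminal fusions to a polyhistidine tag and DsRed, then purified on Ni–NTA. After primer extension with Cy5-dUTP and blocking with 2% BSA, a custom Agilent array was exposed for 1 h at 25 °C to 200 nM protein in PBS, 2% BSA, salmon testes DNA and 50 µM zinc acetate. Washed arrays were scanned on an Axon 4000B, and the binding signal is per-feature fluorescence intensity in arbitrary units.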
As for “TGCATAAGGATAATCCGGTCGTCAGCAAACAATGCATTCACGGAGTCACCTAGTGCAG”, the binding signal was 3450 fluorescence intensity (a.u.).

As to “GCAACCGCGACGACCGATCCACGTGGCACCACCTCATTGGCGGAGTCACCTAGTGCAG”, the binding signal was 29400 fluorescence intensity (a.u.). Turning to “ACCAATCGCATGACGATATTCCCGCTCCCACAATCGCGTTCGGAGTCACCTAGTGCAG”, the binding signal was 3550 fluorescence intensity (a.u.). In the case of “GGGCCCAGCAGGTTCCTAGTAGACTTCGTCGTAGTGGGACCGGAGTCACCTAGTGCAG” it was 8310 fluorescence intensity (a.u.).

Turning to “ACAAAGGAGAAGAAGCCATGATGTGGAGTTGGCCGGTGGCCGGAGTCACCTAGTGCAG”, the binding signal was 3800 fluorescence intensity (a.u.). In the case of “TCTTATACTAAGATAATAAGATTATATCCTTGTCATCCAACGGAGTCACCTAGTGCAG” it was 4430 fluorescence intensity (a.u.); in that of “GTTTCTTATTTTATGAATGGTATGAGTAAGAATATGTTTGCGGAGTCACCTAGTGCAG”, 3690 fluorescence intensity (a.u.). “TGACATGTGGGGCCCACGCTGACTCAGCCGCCACGTCAGACGGAGTCACCTAGTGCAG”: the binding signal is 19600 fluorescence intensity (a.u.).

On to “TCCCTCCCTCCGCCGCGCCACGCCCACCCACGCATCCATCCGGAGTCACCTAGTGCAG”, for which the binding signal was 4110 fluorescence intensity (a.u.). With “ATTAAGCCCTCAATCGGCACAGGCGAGGAGTTCTCATCACCGGAGTCACCTAGTGCAG”, the binding signal was 12000 fluorescence intensity (a.u.). In the case of “TGCAGGGACGATCTGATGGACAGCTCGGATTCGTCCCACACGGAGTCACCTAGTGCAG” it was 3190 fluorescence intensity (a.u.); in that of “TTGCAGTGCCACCTCACCGCCACGTAGGATGATGACTAAGCGGAGTCACCTAGTGCAG”, 25800 fluorescence intensity (a.u.); in that of “GCCTCTCCTCAAGCGGTGGAGAGCGCGGACGTGGACGTGCCGGAGTCACCTAGTGCAG”, 6520 fluorescence intensity (a.u.). For “TGGTGCTGTGGTGGTGGTGGTCATGGACTCATTGGGCATGCGGAGTCACCTAGTGCAG”, the binding signal is 3180 fluorescence intensity (a.u.).

Consider “TTTAATGATCTTATAAATTGTAATGCTGATAGGTGGTTATCGGAGTCACCTAGTGCAG”, for which the binding signal was 3590 fluorescence intensity (a.u.). The value for “CTTGCCTCCGCCCATAAATACCACCCGCATTGGCGTTCAGCGGAGTCACCTAGTGCAG” was 50900 fluorescence intensity (a.u.); that for “CACACCTGACACAACACTTACACATCATACCAGAAGAAAACGGAGTCACCTAGTGCAG” was 3210 fluorescence intensity (a.u.); that for “CATAATTAGCGGTTGATTACTGTAGCATCACTGTAACAAACGGAGTCACCTAGTGCAG” was 3730 fluorescence intensity (a.u.).

Consider “CCACGGGCTACAAAGCACGCGCGTCACTCGCTCTCGCGGCCGGAGTCACCTAGTGCAG”, for which the binding signal was 4390 fluorescence intensity (a.u.). The value for “GACATCTGGAGGCGTCATGCAAGATGTCACATCCATAGAACGGAGTCACCTAGTGCAG” was 3940 fluorescence intensity (a.u.). The value for “GGAGAGGGAGCGGGAGAGGGAGGATTGGAGGATGTGGGGACGGAGTCACCTAGTGCAG” was 15400 fluorescence intensity (a.u.); that for “TGTGTACGTCACATCCTAATTAACATCAACTTGATAAAATCGGAGTCACCTAGTGCAG” was 7900 fluorescence intensity (a.u.); that for “CAATAAACCGGTGGTTGGACCGGTCCAACCAATAAACCAGCGGAGTCACCTAGTGCAG” was 43900 fluorescence intensity (a.u.). In the case of “TCCCGATCGACGCGTGCATGGCGGCGAGCCTTCTGTCCCACGGAGTCACCTAGTGCAG” it was 3330 fluorescence intensity (a.u.); in that of “GCGTACGGCTGCCTAATGCAGAGCCTGACGTGGCGAGCTGCGGAGTCACCTAGTGCAG”, 17400 fluorescence intensity (a.u.); in that of “CAGTTACGCGCCGTGCCTACCCGTGTATCACCGCGATGAGCGGAGTCACCTAGTGCAG”, 3270 fluorescence intensity (a.u.). “ATAATCTTCAGAGATCTCCTTGCCTGAAGTGTCTTATGTTCGGAGTCACCTAGTGCAG”: the binding signal is 42500 fluorescence intensity (a.u.). The value for “TGGGTCCCACGCAATAGTGGACCTGATGAATTGCAGGATTCGGAGTCACCTAGTGCAG” was 41100 fluorescence intensity (a.u.); that for “CACACGCAAAGCTGCAAAAGTTGAATTCCATTATTCCACACGGAGTCACCTAGTGCAG” was 65500 fluorescence intensity (a.u.). The value for “CGCTGTGTATATATGTGCAGGTCCATCCATGAGAGGTTGACGGAGTCACCTAGTGCAG” was 34900 fluorescence intensity (a.u.). The value for “GAATACCAAGAACGACGTCATACAAGACTGACGTGCGGTCCGGAGTCACCTAGTGCAG” was 5690 fluorescence intensity (a.u.); that for “ATCCTTCATTATGTTAGAGTACCACATGGGAAGTCGAGACCGGAGTCACCTAGTGCAG” was 3750 fluorescence intensity (a.u.). For “ATTGCCACGTAGGCGCCACGTGGCGCCACATCAGCAAAACCGGAGTCACCTAGTGCAG”, the binding signal was 40700 fluorescence intensity (a.u.). In the case of “CCGCGCCACCTCATGCCGTGACGTGCAGATCCCCTCCTCCCGGAGTCACCTAGTGCAG” it was 7890 fluorescence intensity (a.u.). The value for “CCCGCGTCGCATTCAACGCCACGCACACCACTCCACTCCACGGAGTCACCTAGTGCAG” was 3470 fluorescence intensity (a.u.); that for “TTATTAATATATTTAATTTAATGATCCGAGATAACATATCCGGAGTCACCTAGTGCAG” was 35600 fluorescence intensity (a.u.); that for “TATAATGTTTGGGTGCGTTTAATTCTATTTGAATTACACTCGGAGTCACCTAGTGCAG” was 48000 fluorescence intensity (a.u.). The value for “TATCCAGGCGCACGACACTTGACAACTCTGTACTACGTAGCGGAGTCACCTAGTGCAG” was 38900 fluorescence intensity (a.u.); that for “CGCCATCGCCAACGCCAACGCCTCCGCGGACTCCATTGTCCGGAGTCACCTAGTGCAG” was 3650 fluorescence intensity (a.u.); that for “GCGAACACTGAGGTGTTGACGTTGCGCTCCGCCTCGCTGTCGGAGTCACCTAGTGCAG” was 3840 fluorescence intensity (a.u.).

For the sequence “GCGTGCCGAAGGTGTGTCCCCTGCACCGGCTCCGGCAGGTCGGAGTCACCTAGTGCAG”, the binding signal is 9960 fluorescence intensity (a.u.). In the case of “ACCACGACCACCACAACACCACCACCTCTTCTCCTAGTCACGGAGTCACCTAGTGCAG” it was 3570 fluorescence intensity (a.u.).
